According to PubChem BioAssay (NCI):
The panel holds about 83,000 compounds, 20% with a hit somewhere; the sample as a whole holds those more often.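 A percent growth of 40 corresponds to 60% growth inhibition; 0 means no net growth; -100 means all cells died. Active threshold: below 10.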 Active and inactive are the calls of the source.

System: NCI-H322M lung
Experiment: NCI-60 one-dose screen, 48 h (100 = growth as untreated, 0 = no growth, -100 = all killed)
Details: 10 µM unless noted

Compound | growth
O=C1NN(c2ccccc2)C(c2ccc(Cl)cc2)N2CCC[C@H]12 (stereo partly drawn) | 94.1% (inactive)
Nc1ccccc1NS(=O)(=O)c1ccc(Cl)cc1 | 81.9% (inactive)
CCCCCCN1C(=O)CN=C1Nc1ccc2cc3ccc(NC4=NCC(=O)N4CCCCCC)cc3nc2c1 | 79.7% (inactive)
Nc1n[nH]c2cccc(C#Cc3cccc(NC(=O)c4cc(N5CCOCC5)cc(C(F)(F)F)c4)c3)c12 | 55.2% (inactive)
Cc1cnc(SCc2ccc(Cl)cc2Cl)nc1Nc1ccc(Cl)c(Cl)c1 | 82% (inactive)

System: HOP-62 NSCLC
Experiment: as above
Details: 10 µM unless noted

Compound | growth
COc1ccc(/C=C/C(=O)/C=C(/C=C/c2ccc(OC)c(OC)c2)OB(F)F)cc1OC | 83.5% (inactive)
COc1cc(/C=C/C(=O)/C=C/c2cc3ccc(Cl)cc3[nH]c2=O)ccc1O | 114% (inactive)
CCCCn1c(=O)c(/C=C/C(=O)/C=C/c2cc3ccccc3n(CCCC)c2=O)cc2ccccc21 | 49% (inactive)
COc1ccc(-c2nc(C#N)c(NCC(c3ccco3)N3CCCC3)o2)cc1 (stereo not drawn) | 47.1% (inactive)
N#C/C(=C/c1ccc(O)c([N+](=O)[O-])c1)c1nc(-c2ccc([N+](=O)[O-])cc2)cs1 | 86.8% (inactive)
C=C1C(=O)O[C@H]2[C@H]1CC/C(COC(=O)CCCCC(=O)OC/C1=C/CC[C@@]3(C)O[C@H]3[C@H]3OC(=O)C(=C)[C@@H]3CC1)=C\CC[C@@]1(C)O[C@@H]21 | 86.8% (inactive)
CCOC(=O)c1c(C(F)(F)F)n([O-])c2ccc(Cl)cc2[n+]1=O | -65.6% (active)
COc1ccc(-c2nc(C#N)c(NCC(c3ccc(Cl)cc3)N3CCCCC3)o2)cc1 (stereo not drawn) | 107% (inactive)
